Experimental data: PubChem BioAssay (NCATS)
“And” between values parts separate entries of the source, which are not always exact repeats. Identical values can stand only once. Results filed as inconclusive are left out. Where a call stands in place of a potency, no number is given. The source made the active and inactive calls. The call rests on the fitted dose curve; in most records, active means well fitted cell-killing curve with a large enough effect; inconclusive means small, poorly fitted or top-dose-only effect; inactive means flat fitted curve, though single readings scatter. Peptide text beside a SMILES is read from it.

assay: qHTS of pediatric cancer cell lines to identify multiple opportunities for drug repurposing: Primary screen for control Hh wild type fibroblast cells (AID 1347106); details: Hh wild-type fibroblast viability, CellTiter-Glo luminescence, 48 h; series mostly up to 46 µM; activity change, negative = cytotoxic: at the top concentration; further: nearly all actives have a fitted effect of over 55% in size;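 on activity change, negative = cytotoxic: a drop in luminescence marks cytotoxicity and a rise apparent proliferation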
Description: Drug repurposing or repositioning has been offered as a strategy for drug development in oncology programs. This approach has special potential for childhood cancers and other rare or orphan diseases, where the expected return on new drug development has been a disincentive to pharmaceuticals.
In this project we exploit the poly-pharmacology of drugs to discover new indications via phenotypic screening of a panel of 19 well-characterized cell lines derived from solid tumors seen in children and adolescents. The goal is to identify approved drugs with previously unrecognized anticancer properties that has the potential to reveal new mechanisms and biological processes involved in carcinogenesis or drug resistance. We employed a titration-based paradigm (quantitative high-throughput screening or qHTS), where all compounds were tested at multiple concentrations for their effect on cell viability. Concentration-response curves (CRCs) were derived directly from the primary screen, and both potency and efficacy values were used to identify compounds with robust bioactivity profiles. We screened the NIH Chemical Genomics Center (NCGC) Pharmaceutical Collection (NPC) and Mechanism Interrogation Plate (MIPE) small molecule collections of approved and investigational compounds against these cell lines; and measured metabolically active cells after 48 hours of compound treatment as a proxy for cell viability.
Assay Submitter: Nathalia J. Martinez, National Center for Advancing Translational Sciences, National Institutes of Health, Rockville, MD, USA; email: natalia.martinez@nih.gov
[1] Shen, M et al. Quantitative high-throughput phenotypic screening of pediatric cancer cell lines identifies multiple opportunities for drug repurposing. Oncotarget 2017 Dec 19;9(4):4758-4772. PMID 29435139.
The cells were obtained from University of North Carolina (UNC), Pediatric Preclinical Testing Program (PPT), and Coriell Institute (CI).
qHTS cell viability assay:
Cells were assayed in growth media at a density of 500-1,000 cells/well. Five microliters of cells were dispensed into 1,536-well, white, solid-bottom, TC-treated plates (Greiner Bio One) using a multidrop dispenser and incubated at 37 degrees C, 5% CO2, under a humidified atmosphere for 5 hours. Twenty-three nanoliters of compounds and controls (neutral control DMSO or positive control bortezomib at final concentration of 2.3 µM) were subsequently transferred by Kalypsys pintool. For primary screens, the MIPE collection was tested at 11-point dilutions (final concentrations range from 0.78 nM to 46 µM) and the NPC collection at 8-point dilutions (final concentrations range from 0.59 nM to 46 µM). Compounds tested in follow-up screens were assayed at 11-point dilutions. Cells were incubated for 48 hours, followed by addition of 3 µL of CellTiter-Glo (Promega). After a 15 min incubation at room temperature, samples were analyzed for luminescence intensity using a ViewLux High-throughput CCD imager equipped with clear filters.
Potency means the concentration at half of the fitted maximal effect.

SMILES	activity change, negative = cytotoxic	Potency
O=c1cc(N2CCOCC2)oc2c(-c3ccccc3)cccc12	-7.75% (inactive)	–
NNc1nncc2ccccc12	–	inactive
CCOC(=O)C(C)Oc1cccc2c(=O)n(CC(=O)Nc3ccc4c(c3)OCCO4)ccc12 (stereo not given)	-8.21% (inactive)	–
Oc1ccc(OCc2ccccc2)cc1	–	inactive
COCCCOc1ccnc(CS(=O)c2nc3ccccc3[nH]2)c1C (stereo not given)	–	inactive
COCCCN1CCC(NC(=O)c2cc(Cl)c(N)c3c2OCC3)CC1	–	inactive
C[C@]12CCC(=O)C=C1CC[C@@H]1[C@H]2[C@@H](O)C[C@@]2(C)[C@H]1CC[C@]2(O)C(=O)CO	6.23% (inactive)	–
O=C(OC1C[C@H]2CC[C@@H](C1)[N+]21CCCC1)C(O)(c1ccccc1)c1ccccc1 (stereo not given in full)	14.2% (inactive)	–
CCN(CCO)CCCC(C)Nc1ccnc2cc(Cl)ccc12 (stereo not given)	–	inactive
Cc1ccc(S(=O)(=O)NC(=O)NN2CC3CCCC3C2)cc1 (stereo not given)	–	inactive
NC(=O)Cc1cccc(C(=O)c2ccccc2)c1N	–	inactive
C=C(c1ccc(C(=O)O)cc1)c1cc2c(cc1C)C(C)(C)CCC2(C)C	–	inactive
Nc1nc(OCc2ccccc2)c2[nH]cnc2n1	-11.3% (inactive)	–
Nc1ccn([C@@H]2O[C@H](CO)[C@@H](O)C2O)c(=O)n1 (stereo not given in full)	-10.1% (inactive)	–
Nc1cc(C(Cl)=C(Cl)Cl)c(S(N)(=O)=O)cc1S(N)(=O)=O	–	inactive
COc1cc(OC)c(C(=O)CCCN2CCCC2)c(OC)c1	–	inactive
COc1c(O)cc2c(c1O)[C@@H]1O[C@H](CO)[C@@H](O)[C@H](O)[C@H]1OC2=O	14.7% (inactive)	–
C[C@@H](c1ncncc1F)[C@](O)(Cn1cncn1)c1ccc(F)cc1F	2.42% (inactive)	–
O=C1NC(=O)C(c2ccccc2[N+](=O)[O-])=C1Nc1ccc(O)c(Cl)c1	-0.847% (inactive)	–
CN(C)c1ccc(O)c2c1C[C@H]1C[C@H]3[C@H](N(C)C)C(=O)C(C(N)=O)=C(O)[C@@]3(O)C(=O)C1=C2O	–	inactive

SMILES	activity change, negative = cytotoxic	Potency
CN(C)CCc1c[nH]c2ccc(Cn3cncn3)cc12	-1.64% (inactive)	–
CC1Cc2ccccc2N1NC(=O)c1ccc(Cl)c(S(N)(=O)=O)c1 (stereo not given)	–	inactive
CC(=O)Nc1ccc(O)cc1	–	inactive
CC1(C)C(=O)N(CCN2CCC(C(=O)c3ccc(F)cc3)CC2)c2ccccc21	5.82% (inactive)	–
NS(=O)(=O)c1cc(C(=O)O)c(NCc2ccco2)cc1Cl	–	inactive
Nc1nc(Cl)nc2c1ncn2[C@H]1C[C@H](O)[C@@H](CO)O1	-3.53% (inactive)	–
CCN(CC)C(=S)SSC(=S)N(CC)CC	–	166 nM (active) and 111 nM (active) and 1.19 µM (active)
Cc1cc2cc3c(C)cc(=O)oc3c(C)c2o1	2.93% (inactive)	–
C[Se]CCC(N)C(=O)O (stereo not given)	-11.7% [at 92.7 µM] (inactive)	–
CC(C)[C@H](N)C(=O)OCCOCn1cnc2c(=O)[nH]c(N)nc21	–	inactive
Cc1cccc(C#Cc2ccccc2)n1	-5.62% (inactive)	–
S=c1nc[nH]c2nc[nH]c12	–	inactive
COC(=O)[C@H](Cc1ccccc1)NC(=O)[C@@H](N)CC(=O)O (H-Asp-Phe-OMe)	–	inactive
CC1=C(C(=O)O)N2C(=O)[C@@H](NC(=O)[C@H](N)C3=CCC=CC3)[C@H]2SC1	–	inactive
O=C(NC(Cc1cc(=O)[nH]c2ccccc12)C(=O)O)c1ccc(Cl)cc1 (stereo not given)	–	inactive
COC(=O)C1=C(C)NC(C)=C(C(=O)OC(C)C)C1c1cccc2nonc12 (stereo not given)	8.68% (inactive)	–
CS(=O)(=O)OCCCCOS(C)(=O)=O	–	inactive
CCC(C)(Oc1ccc(C2(c3ccc(OC(C)(CC)C(=O)O)cc3)CCCCC2)cc1)C(=O)O (stereo not given)	0.928% (inactive)	–
O=C(CCc1ccc(O)cc1)c1c(O)cc(O)cc1O	15.8% (inactive)	–
CCCCCCCCCCCCCCCCCCCCCCO	-3.79% (inactive)	–
